In the library only some 1.6% were active in any assay of this set; here they are far more common.
VLA-4 inh: inhibition in human VLA-4 binding assay, primary screen, VLA-4 allosteric modulator project, MLPCN library, flow cytometry, VLA-4 expressing cells. ligand binding flow cytometry. Integrin alpha-4 (Homo sapiens), P13612. inhibition, % (about 7 µM as worked out from the volumes in the protocol). 330,000 compounds, 0.2% hits; in the data active means inhibition above about 50%
GRK2 inh: compounds blocking aptamer binding on GRK2 – biochemical, human GRK2, bead flow cytometry, HTS, primary screen | FAM-aptamer displacement from GRK2 | inhibition of aptamer binding, % at 10 µM | 330,000 compounds, 0.59% hits | AID 488847, 2010;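 active means inhibition of aptamer binding above 40%, roughly 3 SD of noise, on plates passing a quality check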;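 further: median bead fluorescence of bound FAM aptamer so fluorescent compounds give negative values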
Target sequence (P25098 whole entry, looked up): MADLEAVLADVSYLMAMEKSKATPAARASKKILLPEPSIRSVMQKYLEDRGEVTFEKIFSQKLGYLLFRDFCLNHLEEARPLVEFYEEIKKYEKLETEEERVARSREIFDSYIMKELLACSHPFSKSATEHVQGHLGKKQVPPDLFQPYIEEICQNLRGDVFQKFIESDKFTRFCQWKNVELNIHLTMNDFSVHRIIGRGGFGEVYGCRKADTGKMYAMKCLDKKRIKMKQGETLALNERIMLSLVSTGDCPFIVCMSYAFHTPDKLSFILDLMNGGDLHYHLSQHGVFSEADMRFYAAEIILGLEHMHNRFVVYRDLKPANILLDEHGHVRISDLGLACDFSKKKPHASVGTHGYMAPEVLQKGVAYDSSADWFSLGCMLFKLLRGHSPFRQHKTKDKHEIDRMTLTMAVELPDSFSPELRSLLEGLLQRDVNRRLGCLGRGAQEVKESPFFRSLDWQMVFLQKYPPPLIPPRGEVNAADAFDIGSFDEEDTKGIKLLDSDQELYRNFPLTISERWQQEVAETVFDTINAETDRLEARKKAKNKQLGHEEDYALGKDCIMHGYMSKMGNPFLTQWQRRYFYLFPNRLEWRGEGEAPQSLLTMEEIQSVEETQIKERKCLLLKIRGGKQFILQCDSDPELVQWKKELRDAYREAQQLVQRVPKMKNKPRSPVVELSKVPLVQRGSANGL
GASC-1 inh: inhibitors of GASC-1 histone demethylase, primary screen, biochemical, fluorescence, DELFIA europium. AID 2099, 2009. 330,000 compounds, 0.069% hits. Lysine-specific demethylase 4C (Homo sapiens), Q9H3R0. GST-JMJD2C(1-420) H3K9me3 demethylation. inhibition, % at 2.35 µM;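 active means more than half of a compound's replicate wells show inhibition beyond 50%, single wells judged on their own value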;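 further: signal counts dimethyl H3K9 product captured on neutravidin plate; 0% = median of DMSO wells and 100% = 0.3 times that DMSO median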
PREPL inhibitor: PREPL enzyme inhibitors, primary screen, biochemical, fluorescence polarization. 320,000 compounds, 0.68% hits. AID 2751, 2010. Prolyl endopeptidase-like (Homo sapiens), Q4J6C6. inhibition, % at 5.96 µM. recombinant PREPL, fluorescence polarization activity-based probe;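 further: 0% = enzyme with DMSO and 100% = wells lacking enzyme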
DSG3 Ab inh: inhibitors of pemphigus antibody binding to DSG3, primary screen, biochemical, bead-based, flow cytometry, scFv-GFP; AID 588358, 2011; 310,000 compounds, 0.48% hits; binding (percent of control), % at 10 µM; DSG3-coupled beads, scFv-anti-DSG3-GFP binding; hits give low values;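 active means binding more than 3 SD below its plate's average and above zero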;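 further: hits lower antibody fragment binding to DSG3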
PREPL confirm: human PREPL enzyme inhibitors, confirmation, biochemical, fluorescence polarization; 2,000 compounds, 67% hits; recombinant PREPL, fluorescence polarization activity probe; inhibition, % at 5.96 µM; shares compounds with PREPL inhibitor;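 further: 0% = protein with DMSO and 100% = wells lacking protein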
* hit, by the source's call; i = inactive; . = no result shown. Unless noted, no stated cut-off is given here; in the data, active means inhibition above about 43%; inactive means the rest.

SMILES	VLA-4 inh	GRK2 inh	GASC-1 inh	PREPL inhibitor	DSG3 Ab inh	PREPL confirm
CC(C)OC(=O)c1cc2c(ccn2-c2ccc(F)cc2)n1CC(=O)N1CCN(C(=O)c2ccco2)CC1	2	1	5	47*	99	48*
C#CCOCCOCCOCCNc1nc(N2CCN(C(=O)[C@H]([C@@H](C)CC)n3cc([C@@H](N)Cc4ccc(O)cc4)nn3)CC2)nc(N2CCN(C(=O)[C@H](Cc3cc4ccccc4[nH]3)n3cc([C@@H](N)C(C)CC)nn3)CC2)n1 (stereo partly drawn)	11	0	-26	53*	.	48*
Cc1ccc(CN2CCSc3ccc(C(=O)NCC4CCCO4)cc32)cc1 (stereo not drawn)	7	3	-1	43*	85	40
CCN1/C(=C/C=C/c2oc3ccc(-c4ccccc4)cc3[n+]2CC)Oc2ccc(-c3ccccc3)cc21	.	0	8	67*	.	-12
COc1ccccc1N1CCN(c2ccc3c(c2)S(=O)(=O)c2cccc(C(=O)NCC4CC4)c2C3=O)CC1	.	.	.	.	100	.
S=C(Nc1ccc(N2CCOCC2)cc1)Nc1ccc2nc(-c3ccco3)c(-c3ccco3)nc2c1	-23	0	24	46*	84	22
COC(=O)CCCC1=CC2=CC(=O)C(C)(OC(=O)c3cccs3)C(=O)C2=CN1CCc1c[nH]c2ccccc12 (stereo not drawn)	10	4	-7	45*	100	22
CC1(C)CC(=O)C(=CN2CCOCC2)C(=O)C1	2	1	-15	2	102	.
Cc1ccc2sc(N(CCCN(C)C)C(=O)c3ccc(S(=O)(=O)N(C)C4CCCCC4)cc3)nc2c1C	10	0	-7	52*	116	47*
COc1cccc(NC(=S)N(CCCN2CCOCC2)C(C)c2cc3ccccc3o2)c1 (stereo not drawn)	14	1	1	2	108	.
Cc1cc(N2CCCC2=O)ccc1S(=O)(=O)NC1CCCCC1	9	0	-5	5	111	.
O=C(NCCOc1ccccc1)c1ccc2c(c1)S(=O)(=O)c1cc(Cl)ccc1C2=O	-2	2	-3	43*	98	30
Cc1ccc(-c2csc(=Nc3cccnc3)n2CCCN2CCCC2=O)cc1C	-8	3	-5	49*	88	54*
Cn1c(SCC(=O)N2CCCC2)nc2ccccc21	27	1	2	12	103	.
CCCOc1ccccc1-n1sc2c(c1=S)-c1cc(OC)cc3c1N(C(=O)C3=O)C2(C)C	-12	3	2	52*	91	57*
O=C(O)C(Cc1ccccc1)N1C(=O)/C(=C/C=C/c2ccco2)SC1=S (stereo not drawn)	.	.	13	.	88	.
COc1ccc(C(=O)NC(=S)Nc2ccc3oc(=O)ccc3c2)cc1[N+](=O)[O-]	0	4	8	47*	.	3
COc1ccc(-c2cn[nH]c2-c2ccc(OCc3ccccc3)cc2O)cc1OC	-10	0	-28	49*	86	32
CCc1ccccc1NC(=O)CN1CCN(C(=O)c2cccc(-n3cnnn3)c2)CC1	6	0	-5	65*	.	6
O=C(O)c1cc(O)c2c(c1)[C@@H]([C@H]1c3cc(C(=O)O)cc(O)c3C(=O)c3c(O[C@@H]4O[C@H](CO)[C@@H](O)[C@H](O)[C@H]4O)cccc31)c1cccc(O[C@@H]3O[C@H](CO)[C@@H](O)[C@H](O)[C@H]3O)c1C2=O	14	100*	91*	96*	.	42
O=C(CCn1c(=S)[nH]c2ccccc2c1=O)Nc1cccc(Cl)c1	-7	0	8	-2	81	.
COC(=O)c1ccccc1-c1c2ccc(=N)cc-2oc2cc(N)ccc12	.	0	-4	151*	i	151*
O=C(Nc1nc(-c2ccc(S(=O)(=O)N3CCCC3)cc2)cs1)c1ccco1	0	0	-5	-13	91	.
COCCCn1c(=O)/c(=C\c2cccc(OC)c2OC)s/c1=C(/C#N)C(=O)Nc1ccc(C(=O)O)cc1	-12	0	5	3	116	.
O=C(C1CCN(c2ncnc3c2nc2n3CCCCC2)CC1)N1CCN(c2ccccc2F)CC1	2	0	7	44*	106	43
SMILES	VLA-4 inh	GRK2 inh	GASC-1 inh	PREPL inhibitor	DSG3 Ab inh	PREPL confirm
COc1ccccc1NC(=O)CCCCC(=O)Nc1ccccc1OC	4	0	3	-3	97	.
Nc1[nH]n(-c2ccccc2)c(=O)c1N=Nc1ccc2c(c1)OCO2	-14	0	2	45*	94	47*
O=C(c1cnn2c(C(F)F)cc(-c3ccccc3)nc12)N1CCOCC1	16	0	10	61*	104	4
CC(C)NC[C@@H](O)c1ccc(O)c(O)c1	3	.	-22	-2	120	.
COc1ccc2c(CC(=O)OCC(=O)Nc3ccc(S(N)(=O)=O)cc3)coc2c1	5	0	5	5	101	.
C(=N\n1cnnc1)/c1ccc(OCc2cccc3ccccc23)cc1	1	0	-14	50*	103	43
O=[N+]([O-])c1ccc(N2CCN(c3cccc(Cl)c3)CC2)cn1	6	2	-11	47*	96	38
CC(C)NC(=O)CN1CCN(Cc2nc(C(c3ccccc3)c3ccccc3)no2)CC1	5	0	5	4	102	.
Fc1ccc(CNc2nc3ccccc3n3cnnc23)cc1	0	0	-3	9	96	.
Cc1cccc(C(C)C)c1NS(=O)(=O)c1cn(C)nc1C	10	0	1	2	.	.

Screening data (PubChem)
